# Assay results as given in PubChem BioAssay (NCATS).
# Inconclusive results are not listed. The source made the active and inactive calls. Calls follow the shape of the dose curve; as a rule, active = well fitted curve in the direction sought with a large enough effect; inconclusive = small, poorly fitted or top-dose-only effect, or another doubt; inactive = no such curve, though single readings can be large; an effect the other way counts as inactive or inconclusive.
# Test: Primary qHTS for inhibitors of nuclear receptor binding SET domain protein 2 (NSD2) in an isogenic RCH-ACV NSD2 p.E1099K mutant (9B) (AID 1645876)
# Details: RCH-ACV NSD2 E1099K (9B) viability, CellTiter-Glo, 72 h; series mostly up to 44.9 µM; activity change, negative = viability loss: at the top concentration
# % is scaled to controls: 0 for no effect and ±100 for the full control effect; potency is read from the fitted curve at half-maximal effect.
# Also: nearly all actives have a fitted effect of over 70% in size.
SMILES,outcome,Potency,"activity change, negative = viability loss"
Cc1ccc(Cl)c(O)c1,inactive,–,–
Oc1ccc2c3c1O[C@H]1[C@@H](O)C=C[C@H]4[C@@H](C2)NCC[C@@]341,–,28.1 µM (active),–
c1cc2ccc3cccc4ccc(c1)c2c34,–,–,6.99% [at 91.9 µM] (inactive)
CCC1(CCC(C)C)C(=O)NC(=O)NC1=O,–,–,-7.37% [at 91.9 µM] (inactive)
Clc1ccccc1C(c1ccccc1)(c1ccccc1)n1cccn1,inactive,–,–
Nc1c(Cl)c(Cl)c(Cl)c(Cl)c1Cl,–,–,3.46% [at 91.9 µM] (inactive)
CC(C)N(CCNC(=O)CN1CCCC1=O)C(C)C,inactive,–,–
O=C(O)CCCOc1ccc(Cl)cc1Cl,–,–,-6.52% [at 91.9 µM] (inactive)
N=c1c2c(-c3ccccc3)c(-c3ccccc3)n(Cc3ccccc3)c2ncn1C1CCC(O)CC1 (stereo not drawn),–,0.59 µM (active),–
Nc1ccc(N=Nc2ccccc2)cc1,–,6.11 µM (active),–
O=S(=O)(c1ccc(Cl)cc1)c1ccc(Cl)cc1,–,–,-3.42% [at 91.9 µM] (inactive)
O=S(=O)(O)C(F)(F)C(F)(F)C(F)(F)C(F)(F)F,–,–,0.147% [at 91.9 µM] (inactive)
CS(=O)(=O)c1ccc(C(=O)C2C(=O)CCCC2=O)c([N+](=O)[O-])c1,–,–,-1.14% [at 91.9 µM] (inactive)
O=C(Oc1ccc([N+](=O)[O-])cc1)N1CCN(Cc2cccc(Oc3ccccc3)c2)CC1,–,–,-6.84% (inactive)
COC[C@H]1OC(=O)c2coc3c2[C@@]1(C)C1=C(C3=O)[C@@H]2CC[C@H](O)[C@@]2(C)C[C@@H]1OC(C)=O,–,0.58 µM (active),–
CC1=C(C(=O)O)N2C(=O)[C@@H](N)[C@H]2SC1,–,–,7.93% [at 17.3 µM] (inactive)

SMILES,outcome,Potency,"activity change, negative = viability loss"
O=C(O)COc1nc(Cl)c(Cl)cc1Cl,–,–,-16.3% [at 91.9 µM] (inactive)
CN[C@@H](C)[C@H](O)c1ccccc1,–,–,0.319% (inactive)
O=[N+]([O-])c1cc([N+](=O)[O-])c2ccccc2c1,–,–,0.185% [at 91.9 µM] (inactive)
CC(C)NCC(O)c1ccc([N+](=O)[O-])cc1 (stereo not drawn),inactive,–,–
CCOCCOC(C)=O,–,–,0.318% [at 91.9 µM] (inactive)
Nc1ccc(Cl)cc1,–,–,8.92% [at 91.9 µM] (inactive)
O=[N+]([O-])c1c(Cl)c(Cl)cc(Cl)c1Cl,–,–,9.49% [at 91.9 µM] (inactive)
COc1nn(CSP(=S)(OC)OC)c(=O)s1,–,9.69 µM (active),–
CC(N[C@H]1C[C@H]1c1ccccc1)c1ccc2c(c1)OCCO2 (stereo partly drawn),–,–,-18.6% (inactive)
CC(O)CN1CCN(CC(=O)[O-])CCN(CC(=O)[O-])CCN(CC(=O)[O-])CC1.[Gd+3] (stereo not drawn),–,–,4.35% (inactive)
C=CCC1=C(C)C(OC(=O)C2C(C=C(C)C)C2(C)C)CC1=O (stereo not drawn),–,24.3 µM (active),–
CC(C)Oc1cccc(NC(=O)c2ccccc2C(F)(F)F)c1,–,21.7 µM (active),–
O=C(O)C(Cl)Cl,–,inactive,–
Fc1cc(Br)ccc1CBr,–,–,-0.793% (inactive)
CC(C)(C)NC[C@H](O)c1ccc(O)cc1Cl,–,–,8.01% (inactive)
CCCN(CCC)c1c([N+](=O)[O-])cc(S(N)(=O)=O)cc1[N+](=O)[O-],–,9.69 µM (active),–

# Test: Primary qHTS for inhibitors of nuclear receptor binding SET domain protein 2 (NSD2) in an RCH-ACV wild type WT cells (2C) (AID 1645877)
# Details: RCH-ACV (leukaemia line) NSD2 WT (2C) viability, CellTiter-Glo, 72 h; series mostly up to 44.9 µM; activity change, negative = cell killing: at the top concentration
SMILES,outcome,Potency,"activity change, negative = cell killing"
Cc1ccc(Cl)c(O)c1,inactive,–,–
Oc1ccc2c3c1O[C@H]1[C@@H](O)C=C[C@H]4[C@@H](C2)NCC[C@@]341,–,39.7 µM (active),–
c1cc2ccc3cccc4ccc(c1)c2c34,–,–,-4.61% [at 91.9 µM] (inactive)
CCC1(CCC(C)C)C(=O)NC(=O)NC1=O,–,–,-13.9% [at 91.9 µM] (inactive)
Clc1ccccc1C(c1ccccc1)(c1ccccc1)n1cccn1,–,–,2.91% (inactive)
Nc1c(Cl)c(Cl)c(Cl)c(Cl)c1Cl,–,–,8.29% [at 91.9 µM] (inactive)
CC(C)N(CCNC(=O)CN1CCCC1=O)C(C)C,inactive,–,–
O=C(O)CCCOc1ccc(Cl)cc1Cl,–,–,-12.2% [at 91.9 µM] (inactive)
N=c1c2c(-c3ccccc3)c(-c3ccccc3)n(Cc3ccccc3)c2ncn1C1CCC(O)CC1 (stereo not drawn),–,0.263 µM (active),–
O=[N+]([O-])c1c2ccccc2cc2ccccc12,–,–,-18.6% [at 91.9 µM] (inactive)
Nc1ccc(N=Nc2ccccc2)cc1,–,6.86 µM (active),–
O=S(=O)(c1ccc(Cl)cc1)c1ccc(Cl)cc1,–,–,-23.1% [at 91.9 µM] (inactive)
O=S(=O)(O)C(F)(F)C(F)(F)C(F)(F)C(F)(F)F,–,–,-2.06% [at 91.9 µM] (inactive)
CS(=O)(=O)c1ccc(C(=O)C2C(=O)CCCC2=O)c([N+](=O)[O-])c1,–,–,1.19% [at 91.9 µM] (inactive)
O=C(O)c1cc(Oc2ccc(C(F)(F)F)cc2Cl)ccc1[N+](=O)[O-],–,–,-23.7% (inactive)
O=C(Oc1ccc([N+](=O)[O-])cc1)N1CCN(Cc2cccc(Oc3ccccc3)c2)CC1,–,–,8.42% (inactive)
Nc1ccc(Sc2ccc(N)cc2)cc1,–,34.4 µM (active),–
COC[C@H]1OC(=O)c2coc3c2[C@@]1(C)C1=C(C3=O)[C@@H]2CC[C@H](O)[C@@]2(C)C[C@@H]1OC(C)=O,–,0.58 µM (active),–

SMILES,outcome,Potency,"activity change, negative = cell killing"
CC1=C(C(=O)O)N2C(=O)[C@@H](N)[C@H]2SC1,–,–,-8.72% [at 17.3 µM] (inactive)
O=C(O)COc1nc(Cl)c(Cl)cc1Cl,–,–,2.37% [at 91.9 µM] (inactive)
CN[C@@H](C)[C@H](O)c1ccccc1,–,–,-4.1% (inactive)
O=[N+]([O-])c1cc([N+](=O)[O-])c2ccccc2c1,–,–,2.19% [at 91.9 µM] (inactive)
CC(C)NCC(O)c1ccc([N+](=O)[O-])cc1 (stereo not drawn),–,–,-6.33% (inactive)
CCOCCOC(C)=O,–,–,9.43% [at 91.9 µM] (inactive)
Nc1ccc(Cl)cc1,–,–,-13% [at 91.9 µM] (inactive)
O=[N+]([O-])c1c(Cl)c(Cl)cc(Cl)c1Cl,–,–,0.973% [at 91.9 µM] (inactive)
COc1nn(CSP(=S)(OC)OC)c(=O)s1,–,13.7 µM (active),–
CC(N[C@H]1C[C@H]1c1ccccc1)c1ccc2c(c1)OCCO2 (stereo partly drawn),–,–,-22.6% (inactive)
CC(O)CN1CCN(CC(=O)[O-])CCN(CC(=O)[O-])CCN(CC(=O)[O-])CC1.[Gd+3] (stereo not drawn),–,–,9.79% (inactive)
C=CCC1=C(C)C(OC(=O)C2C(C=C(C)C)C2(C)C)CC1=O (stereo not drawn),–,34.4 µM (active),–
CC(C)Oc1cccc(NC(=O)c2ccccc2C(F)(F)F)c1,–,24.3 µM (active),–
O=C(O)C(Cl)Cl,–,inactive,–
Fc1cc(Br)ccc1CBr,–,–,9.59% (inactive)
COCCOCCO,–,–,-7.93% [at 91.9 µM] (inactive)
CC(C)(C)NC[C@H](O)c1ccc(O)cc1Cl,inactive,–,–
CCCN(CCC)c1c([N+](=O)[O-])cc(S(N)(=O)=O)cc1[N+](=O)[O-],–,12.2 µM (active),–
